Results reported in PubChem BioAssay AID463173 (ICCB-Longwood Screening Facility, Harvard Medical School, 2010).
In all, about 52,000 compounds went through this assay and about 4,300 (8.3%) were called active. Cut-off read from the data, not from the text of the source: active = survival mostly below about 52% (no sharp cut-off); inactive = mostly above about 56%. The entries come from a sample that favours actives as a whole.

What follows are molecules tested on DeltatarO mutant (assay: S. aureus survival, RN4220 and DeltatarO strains – OD600, teichoic acid synthesis inhibitors, primary screen (AID 463173)). Conditions: S. aureus RN4220 wild type/DeltatarO growth, OD600, 18 h, stronger effect = lower value, screened at 18.75 µg/mL (by protocol).
`Cc1ccc(CCNC(=O)c2ccc3[nH]c(C)c(C)c3c2)cc1` was tested, and the survival was 116% (inactive). For `NC(=O)CN1c2cccc3cccc(c23)S1(=O)=O`, the survival was 104% (inactive). `CC(C)(C)c1ccc(-c2nc3cc(NC(=O)c4cccc(Br)c4)ccc3o2)cc1` was tested, and the survival was 73% (inactive). For `Cc1ccc(S(=O)(=O)c2nc(-c3ccccc3F)oc2N2CCCCC2)cc1`, the survival was 32% (active). For `COc1ccc(OC)c(-n2c3c(cc(-c4nc(-c5ccc(Cl)cc5)cs4)c2=O)C(=O)CC(C)(C)C3)c1`, the survival was 75% (inactive). `O=C(CSc1ncc(-c2ccccc2)[nH]1)Nc1ccccc1` was tested, and the survival was 64% (inactive). For `CCOc1ccc(NC(=O)c2cc3c(s2)-c2ccccc2OC3)cc1`, the survival was 95% (inactive). For `CCOc1cccc(C(=O)N(Cc2ccc(CC)cc2)C2CCS(=O)(=O)C2)c1` (stereo not drawn), the survival was 149% (inactive). For `CC(NC(=O)CN1C(=O)COc2ccc(S(=O)(=O)N3CCCCCC3)cc21)c1ccccc1` (stereo not drawn), the survival was 68% (inactive). With `CCOC(=O)c1ccc(NC(=O)CCc2c(C)nc3cc(-c4ccc(OC)cc4OC)nn3c2C)cc1` the survival was 62% (inactive). In the case of `COc1ccc(-n2c(=O)c3c4c(sc3n(Cc3ccccc3)c2=O)CN(C(C)=O)CC4)cc1OC`, the survival is reported as 67% (inactive). `Cc1cccc(CN2C(=O)c3ccccc3Sc3ccc(C(=O)NCc4ccco4)cc32)c1` was tested, and the survival was 102% (inactive). In the case of `CCCCC(=O)N1CC(=O)Nc2ccc(F)cc2C1c1ccc(F)cc1` (stereo not drawn), the survival is reported as 60% (inactive). For `Cc1c(C(=O)N2CCOCC2)sc(NC(=O)c2ccc3c(c2)OCO3)c1C#N`, the survival was 90% (inactive). With `COc1ccccc1CNC(=O)c1cccn1-c1nnc(N2CCCCC2)s1` the survival was 37% (active). For `Cc1ccccc1CNc1nc(N(C)C)nc2c1cnn2C`, the survival was 72% (inactive). With `COc1ccc(C2C(C#N)=C(N)Oc3cc4c(cc32)OCO4)cc1` (stereo not drawn) the survival was 79% (inactive). For `Cc1ccc(NC(=O)Cn2nc(N3CCN(c4ccccc4)CC3)ccc2=O)cc1F`, the survival was 83% (inactive). In the case of `COc1ccc(NC(=O)C2=C(C)Nc3ncnn3C2c2ccccn2)cc1` (stereo not drawn), the survival is reported as 81% (inactive). With `CCOC(=O)N1CCC(NC(=O)c2ccc3c(c2)N(Cc2cc(C)ccc2C)C(=O)c2ccccc2S3=O)CC1` (stereo not drawn) the survival was 42% (active). In the case of `COc1ccc(N2C(=O)C(C)C(Cc3ccc(C)cc3)C2=O)cc1` (stereo not drawn), the survival is reported as 103% (inactive). In the case of `CCNC(=O)CC1C(=O)N(c2ccc(F)cc2)C(=O)N1CCOC` (stereo not drawn), the survival is reported as 84% (inactive). With `O=C(Nc1cccc(Cl)c1)c1cc(-c2ccc3c(c2)OCCO3)on1` the survival was 103% (inactive). `Cc1ccc2cccc(NC(=O)COc3cc(C)c(Cl)c(C)c3)c2n1` was tested, and the survival was 75% (inactive). In the case of `Cc1ccc(-c2cc3ncc(C(=O)c4cc(Cl)c(C)cc4O)cn3n2)cc1`, the survival is reported as 84% (inactive). In the case of `CCC(=O)NC(c1ccccc1OC)c1cc(Cl)c2cccnc2c1O` (stereo not drawn), the survival is reported as 68% (inactive). For `Cc1ccc(Cn2c(=O)n(-c3ccccc3)c(=O)c3ccc(C(=O)NCc4ccco4)cc32)cc1`, the survival was 75% (inactive). In the case of `CCCOc1ccc(C(=O)Nc2ccc(-c3cc4ccccc4oc3=O)c(C)c2)cc1`, the survival is reported as 71% (inactive). With `CCc1ccc(S(=O)(=O)NCCc2csc3nc(-c4ccccc4)nn23)s1` the survival was 109% (inactive). With `Cn1c(=O)cc(SCC(=O)NCc2ccc(F)cc2)c2cc(Cl)ccc21` the survival was 88% (inactive). `CCOC(=O)c1cc2ccccc2[nH]c1=O` was tested, and the survival was 82% (inactive). In the case of `Cc1cccc(NC(=O)N2CC=C(c3c[nH]c4ccccc34)CC2)c1C`, the survival is reported as 73% (inactive). For `COc1cc(NC(=O)c2ccc3c(Cl)c4c(nc3c2)CCC4)cc(OC)c1OC`, the survival was 62% (inactive). For `O=C(CSc1nc(-c2ccco2)cc(C(F)(F)F)n1)Nc1ccccc1`, the survival was 102% (inactive). `N#Cc1nc(-c2ccc(COc3ccccc3)o2)oc1N1CCCCC1` was tested, and the survival was 48% (inactive). `CCc1ccccc1NC(=O)Cn1c(=O)n(C(C)C)c(=O)c2oc3ccccc3c21` was tested, and the survival was 66% (inactive). `Cn1c(CNC(=O)CSc2n[nH]c(-c3ccccc3)n2)nc2ccccc21` was tested, and the survival was 89% (inactive). For `COc1ccc(C(=O)NCC(c2ccco2)S(=O)(=O)c2ccccc2)cc1` (stereo not drawn), the survival was -4% (active). With `CCOC(=O)c1cccc(NC(=O)c2cc3cc4cc(OC)ccc4nc3s2)c1` the survival was 76% (inactive). In the case of `CCn1ccc2cc(S(=O)(=O)N3CCCN(C(=O)Nc4cccc(SC)c4)CC3)ccc21`, the survival is reported as 47% (active). `COc1ccccc1Nc1nc(-c2ccccc2Cl)c2cc(Br)ccc2n1` was tested, and the survival was 125% (inactive). `CC(=O)Nc1ccc(NC(=O)c2ccc3c(c2)CCN3S(=O)(=O)c2ccc(Cl)cc2)cc1` was tested, and the survival was 113% (inactive). With `Cc1ccc(C)n1-c1nnc(N2CCC(C(=O)Nc3ccccc3Br)CC2)s1` the survival was 91% (inactive). In the case of `CCOc1ccc(NS(=O)(=O)c2ccc3[nH]cc(C(=O)N4CCCC4)c(=O)c3c2)cc1`, the survival is reported as 85% (inactive). In the case of `Cc1ccc(S(=O)(=O)c2[nH]c(-c3ccccc3)nc2SCC(=O)O)cc1`, the survival is reported as 78% (inactive). In the case of `Cc1ccc(NC(=O)c2nc(S(C)(=O)=O)ncc2N(Cc2ccccc2)Cc2ccco2)c(C)c1`, the survival is reported as 53% (inactive). `CCc1ccc2[nH]c(=O)c(C(c3nnnn3C(C)(C)C)N3CCc4ccccc43)cc2c1` (stereo not drawn) was tested, and the survival was 96% (inactive). With `CCOc1ccc(CN2CCN(C(=O)c3ccco3)CC2)cc1` the survival was 77% (inactive). With `O=C(CSc1nc2ccccc2nc1Cc1ccccc1)Nc1ccc2c(c1)OCO2` the survival was 75% (inactive). `Cc1ccc(N2C(=O)C(CC(=O)Nc3ccc(F)cc3)N(Cc3ccc4c(c3)OCO4)C2=O)cc1` (stereo not drawn) was tested, and the survival was 70% (inactive). In the case of `Cc1ccc(NC(=O)N2CCC(CN3CCCCCC3)CC2)c(Cl)c1`, the survival is reported as 84% (inactive). `CONc1nc(NC(C)(C)C)nc(OCC#N)n1` was tested, and the survival was 97% (inactive). In the case of `Cc1ccc(NC(=O)Cn2c(=O)n(CC(=O)NCCc3ccccc3)c(=O)c3ccccc32)cc1C`, the survival is reported as 67% (inactive). For `COc1ccc(-c2nnn(CC(=O)Nc3sc4c(c3C#N)CCCC4)n2)cc1`, the survival was 98% (inactive). For `Cc1ccc(-n2nc(C(=O)N3CCN(c4ccccc4F)CC3)c3c4ccccc4n(C)c3c2=O)cc1`, the survival was 88% (inactive). In the case of `CC(C)(C)c1ccc(C(=O)NCC(c2ccco2)S(=O)(=O)c2ccc(F)cc2)cc1` (stereo not drawn), the survival is reported as 126% (inactive). `CNS(=O)(=O)c1cc(-c2nnc(Nc3cc(C)ccc3C)c3ccccc23)ccc1C` was tested, and the survival was 69% (inactive). `CCc1nc2cccnc2n1-c1ccc(CC(=O)Nc2ccc(C)cc2)cc1` was tested, and the survival was 78% (inactive). In the case of `Cc1ccc(-n2nc(C)c3c(C)cc(=O)n(CC(=O)NC(C)C)c32)cc1`, the survival is reported as 105% (inactive). `CCCCC(=O)N1CCN(c2nc3c(C)c(C)ccc3s2)CC1` was tested, and the survival was 46% (active). In the case of `Cc1ccc2c(=O)cc(C(=O)Nc3nc4ccc(Cl)cc4s3)oc2c1`, the survival is reported as 25% (active). With `CCOC(=O)C1CCN(C(=O)Cn2ncc3c([nH]c4ccccc43)c2=O)CC1` the survival was 25% (active). In the case of `CC(C)Oc1ccc(CNC(=O)C2=Cc3ccccc3OC2)cc1`, the survival is reported as 67% (inactive). In the case of `COc1ccc(-c2nc(C(=O)Nc3ccc(C(C)=O)cc3)nn2-c2cccc(Cl)c2)cc1`, the survival is reported as 46% (active). `COc1ccc(OC)c(CNC(=O)NCc2noc3ccc(C)cc23)c1` was tested, and the survival was 104% (inactive). For `COc1cccc(Cc2nc3ccccc3nc2SCC(=O)NCCc2ccccc2)c1`, the survival was 87% (inactive). In the case of `CC(=O)c1cccc(NC(=O)CSc2nnc3ccc(-c4ccc(Br)cc4)nn23)c1`, the survival is reported as 75% (inactive). With `Cc1cc2nn(-c3ccccc3)nc2cc1NC(=O)Cc1ccc(Cl)cc1` the survival was 89% (inactive). In the case of `CCOC(=O)c1ccc(NC(=O)Cn2c(=O)cc(C)c3c(C)nn(-c4ccc(CC)cc4)c32)cc1`, the survival is reported as 71% (inactive). With `CCCCN1CC(c2nc3ccccc3n2CCCCOc2ccc(C)c(C)c2)CC1=O` (stereo not drawn) the survival was 20% (active). For `O=C(Nc1cccc(-c2nc3ccccc3o2)c1)c1cc([N+](=O)[O-])ccc1N1CCOCC1`, the survival was 42% (active). For `COc1ccc(Cl)cc1NC(=O)CSc1nc(-c2cccs2)cc(C(F)(F)F)n1`, the survival was 35% (active). With `O=C(CSc1c2c(nc3cc(Cl)ccc13)CCCC2)NCc1ccccc1Cl` the survival was 75% (inactive). In the case of `COc1ccc(Cl)cc1NC(=O)NCc1noc2ccccc12`, the survival is reported as 35% (inactive). `Cc1ccc(S(=O)(=O)N2CCOCC2)cc1C(=O)Nc1ccccc1C(=O)O` was tested, and the survival was 83% (inactive). For `Cc1ccc(C2CCN(C(=O)Nc3ccc(Cl)c(Cl)c3)C2)cc1` (stereo not drawn), the survival was 20% (active). With `Cc1ccc2c(=O)c(C(=O)c3ccc(F)cc3)cn(CC(=O)NCc3ccccc3)c2n1` the survival was 82% (inactive). In the case of `O=C(CCS(=O)(=O)c1nc(-c2cccs2)cc(C(F)(F)F)n1)Nc1ccc(Br)cc1`, the survival is reported as 61% (inactive). With `COc1ccccc1N1CCN(c2nc(-c3ccc(C)cc3)nc3ccccc23)CC1` the survival was 83% (inactive). For `Cc1cc2oc(=O)c(CC(=O)O)c(C)c2c2occ(-c3ccc(F)cc3)c12`, the survival was 49% (inactive). `CCC(=O)NC1CCC(c2ccccc2)CC1` (stereo not drawn) was tested, and the survival was 97% (inactive). For `COc1cccc(NC(=O)c2oc3ccccc3c2NC(=O)c2ccc(C(F)(F)F)cc2)c1`, the survival was 60% (inactive). In the case of `Cc1ccc(C)c(Nc2cc(C(=O)NC3CCCC3)c3ccccc3n2)c1`, the survival is reported as 87% (inactive). With `COc1cc(Cl)c(C)cc1NC(=O)c1cc(S(=O)(=O)N2CCCC2)ccc1F` the survival was 37% (active). With `Cc1ccc(S(=O)(=O)Nc2ccc(-c3ccc(N4CCCCCC4)nn3)cc2)c(C)c1` the survival was 70% (inactive). For `CC(C)CC1CC(C)(C(=O)CSc2n[nH]c(-c3ccccc3)n2)OC1=O` (stereo not drawn), the survival was 80% (inactive). For `COC(=O)c1ccccc1NC(=O)Cn1ncc2c(C)n(Cc3ccc(F)cc3)c(C)c2c1=O`, the survival was 52% (inactive). With `Cc1cccc(NC(=O)c2sc3cccc(Cl)c3c2Cl)c1` the survival was 11% (active). For `COc1ccc(C2C3C(=O)N(c4ccccc4)C(=O)C3ON2c2ccccc2)cc1` (stereo not drawn), the survival was 106% (inactive). For `COc1ccc2c(c1)c1c(c(=O)n(CCc3ccccc3)c(=O)n1Cc1cccc(Cl)c1)n2C`, the survival was 76% (inactive). `CCCCNC(=O)CN1C(=O)COc2ccc(S(=O)(=O)N3CCCCCC3)cc21` was tested, and the survival was 80% (inactive). With `CN(C)c1ccc(C(CC(=O)O)NC(=O)c2ccc(Cl)cc2)cc1` (stereo not drawn) the survival was 104% (inactive). In the case of `COc1ccccc1CNC(=O)c1cnc2sc(N3CCCCC3)nn2c1=O`, the survival is reported as 66% (inactive). With `CCOC(=O)Cn1c(=O)n(CC2CCCO2)c2nc(-c3ccc(C(C)C)cc3)nc(C(N)=O)c21` (stereo not drawn) the survival was 6% (active). `Cn1c(=O)c2c(-c3ccc(Br)cc3)n(CCc3ccccc3)cc2n(C)c1=O` was tested, and the survival was 89% (inactive). With `CCOC(=O)CC1c2cc(OCC)c(OCC)cc2CCN1C(=O)Nc1cccc(Cl)c1` (stereo not drawn) the survival was 41% (active). With `Cc1ccc(C(=O)CSc2nc(-c3ccccc3)nc3c2CCCC3)cc1C` the survival was 15% (active). `NS(=O)(=O)c1ccc(CCNC(=O)c2nc(SCc3ccccc3F)ncc2Cl)cc1` was tested, and the survival was 45% (inactive).
